These results are taken from PubChem BioAssay (EPA / NIEHS).

Active and inactive are the calls of the source. The calls were made as follows: active = hit-call score of the fitted dose curve at least 0.9, where 1 is the maximum; inactive = score below 0.9.

Read-out in assay [1]: Vascular cell adhesion molecule 1 (VCAM1), VCAM1 (gene 7412)
Briefly: BSK_4H_VCAM1: BioMAP Diversity Plus: 4H Assay for Vascular cell adhesion molecule 1 (VCAM1) Biomarker Activity (AID 2283033).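 As to outcome: cell-surface VCAM-1 protein measured by ELISA.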 The conditions noted are these: primary human endothelial cells (HUVEC); actives raise or lower the signal. Summed up: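 ELISA read-out of VCAM-1 on human umbilical vein endothelium 24 hours after chemical dosing; gain or loss of signal was fitted relative to DMSO, with sulforhodamine B staining of parallel cultures flagging overt cytotoxicity.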

Read-out in assay [2]: Interferon-gamma inducible Protein 10 (IP10), CXCL10 (gene 3627)
Briefly: BSK_BE3C_IP10: BioMAP Diversity Plus: BE3C Assay for Interferon-gamma inducible Protein 10 (IP10) Biomarker Activity (AID 2283034). The conditions noted are these: primary human bronchial epithelial cells; actives raise or lower the signal. Summed up:
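Chemical is dosed onto human lung bronchial epithelial primary cells, cultures are incubated 24 h, and IP-10 is then quantified by ELISA. Gain or loss of signal is fitted in both directions relative to DMSO.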

Read-out in assay [3]: Monokine induced gamma interferon (MIG), CXCL9 (gene 4283)
Briefly: BSK_BE3C_MIG: BioMAP Diversity Plus: BE3C Assay for Monokine induced gamma interferon (MIG) Biomarker Activity (AID 2283035). The conditions noted are these: primary human bronchial epithelial cells; actives raise or lower the signal. Summed up: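 Primary human bronchial epithelial cells treated for 24 h; MIG levels measured by ELISA, fitted bidirectionally versus DMSO. Parallel SRB total-protein staining assessed cytotoxicity.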

Read-out in assay [4]: Transforming growth factor beta 1 (TGFb1), TGFB1 (gene 7040)
Briefly: BSK_BE3C_TGFb1: BioMAP Diversity Plus: BE3C Assay for Transforming growth factor beta 1 (TGFb1) Biomarker Activity (AID 2283036;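 as to outcome: TGF-b1 protein level measured by ELISA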). The conditions noted are these: primary human bronchial epithelial cells; actives raise or lower the signal. Summed up:
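Primary human lung bronchial epithelial cells; compound exposure 24 h; TGF-b1 by ELISA; bidirectional fit, DMSO baseline. Parallel SRB total-protein staining for cytotoxicity.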

Read-out in assay [5]: Plasminogen activator inhibitor-1 (PAI1), SERPINE1 (gene 5054)
Briefly: BSK_BE3C_PAI1: BioMAP Diversity Plus: BE3C Assay for Plasminogen activator inhibitor-1 (PAI1) Biomarker Activity (AID 2283037). Particulars: primary human bronchial epithelial cells; actives raise or lower the signal. Summed up:
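Primary human lung bronchial epithelial cells; chemical dosing; 24 h; PAI-1 measured by ELISA; bidirectional fit referenced to DMSO as negative control.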

Read-out in assay [6]: urokinase plasminogen activator (uPA), PLAU (gene 5328)
Briefly: BSK_BE3C_uPA: BioMAP Diversity Plus: BE3C Assay for urokinase plasminogen activator (uPA) Biomarker Activity (AID 2283038).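 As to outcome: uPA protein level quantified by ELISA in cell cultures; uPA read one day after compound addition.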 The conditions noted are these: primary human bronchial epithelial cells; actives raise or lower the signal. In short, it runs like this:
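Human primary bronchial epithelial cells were exposed to chemical for 24 h, then uPA levels were measured by ELISA. Responses were fitted bidirectionally against DMSO as negative control and baseline. Parallel SRB staining of total protein gauged overt cytotoxicity.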

Read-out in assay [7]: Urokinase-type plasminogen activator receptor (uPAR), PLAUR (gene 5329)
Briefly: BSK_BE3C_uPAR: BioMAP Diversity Plus: BE3C Assay for Urokinase-type plasminogen activator receptor (uPAR) Biomarker Activity (AID 2283039).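 As to outcome: cells exposed to compound for one day before measurement.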 The conditions noted are these: primary human bronchial epithelial cells; actives raise or lower the signal. Summed up:
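Human bronchial epithelial primary cells; chemical exposure 24 h; uPAR by ELISA; bidirectional fit vs DMSO control.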

Read-out in assay [8]: Interleukin-6 (IL6), IL6 (gene 3569)
Briefly: BSK_CASM3C_IL6: BioMAP Diversity Plus: CASM3C Assay for Interleukin-6 (IL6) Biomarker Activity for (AID 2283040). Particulars: primary human coronary artery smooth muscle cells; actives raise or lower the signal.

Read-out in assay [9]: Tissue plasminogen activator (tPA), PLAT (gene 5327)
As to the kind of experiment: BSK_BE3C_tPA: BioMAP Diversity Plus: BE3C Assay for Tissue plasminogen activator (tPA) Biomarker Activity (AID 2283041).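 As to outcome: tPA level quantified by ELISA one day after compound addition.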 Particulars: primary human bronchial epithelial cells; actives raise or lower the signal. In short, it runs like this:
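Primary human lung bronchial epithelial cultures receive test chemical; after 24 h, tPA is quantified by ELISA, and gain or loss of signal is fitted bidirectionally relative to DMSO baseline.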

Read-out in assay [10]: Interleukin-8 (IL8), CXCL8 (gene 3576)
Briefly: BSK_CASM3C_IL8: BioMAP Diversity Plus: CASM3C Assay for Interleukin-8 (IL8) Biomarker Activity (AID 2283042).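 Also: IL-8 protein level quantified by ELISA.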 The conditions noted are these: primary human coronary artery smooth muscle cells; actives raise or lower the signal.

Regarding `c1ccc2ccccc2c1`, the result in assay [1], in [2], in assay [3], in assay [4], in assay [5] and in assay [6] was inactive. Moreover, the result in assay [7], in [8], in assay [9] and in [10] was inactive.

Take `CCCCCCCCN(C)CCCCCCCC`: the outcome in assay [1], in assay [2], in [3], in [4], in assay [6] and in assay [7] was inactive. Also, the outcome in assay [8], in assay [9] and in [10] was inactive.

With `Clc1cc(Cl)c2c(c1)N=C1CCCCCN1C2`, the result in assay [1], in assay [2], in assay [3], in assay [4], in assay [5] and in [6] was inactive. The outcome in assay [7], in [8], in assay [9] and in assay [10] was inactive.

Take `Clc1ccccc1C(c1ccccc1)(c1ccccc1)n1ccnc1`: the half-maximal activity concentration (AC50) is 33.5 µM (active) in assay [1]; 10.7 µM (active) in assay [2]; 9.5 µM (active) in [3]; 6.45 µM (active) in [4]; 7.59 µM (active) in assay [5]; 9.81 µM (active) in assay [6]. For the same compound, the concentration at half-maximal activity (AC50) in [7] is 9.68 µM (active); in [8], 31.9 µM (active); in assay [9] it was 5.41 µM (active); in [10], 36.6 µM (active).

On to `Cc1cccc2ccccc12`, for which the outcome in [1], in [2], in assay [3], in assay [4], in assay [5] and in [6] was inactive. Moreover, the outcome in [7], in [8], in assay [9] and in assay [10] was inactive.

On to `CCCCCCCCOC(=O)c1cc(O)c(O)c(O)c1`, for which the concentration at half-maximal activity (AC50) in [1] was 6.26 µM (active); in assay [2], 29.8 µM (active); in assay [3], 34 µM (active); in assay [4] it was 27.2 µM (active); in assay [5], 32.8 µM (active); in assay [6], 37.7 µM (active). The AC50 is 36.5 µM (active) in [7], 3.97 µM (active) in [8], 24.9 µM (active) in assay [9] and 31.7 µM (active) in assay [10].

In the case of `O=C1CCC(C2CCCCC2)CC1`, the outcome in assay [1], in [3], in assay [4], in assay [5], in [6] and in assay [7] was inactive. For the same compound, the outcome in assay [8], in [9] and in [10] was inactive. Moreover, in assay [2], the AC50 is 29.6 µM (active).

With `CC(C)(C)c1csc(-c2cc3cc(OCc4ccccc4CC(=O)O)ccc3o2)n1`, the concentration at half-maximal activity (AC50) was 31.1 µM (active) in assay [1]; 6.96 µM (active) in [2]; 11.4 µM (active) in assay [3]; 5.03 µM (active) in assay [5]; 11.6 µM (active) in assay [6]; 12.2 µM (active) in [7]. In addition, the AC50 in assay [9] was 6.81 µM (active). Besides, the result in assay [4], in assay [8] and in assay [10] was inactive.

For the compound `CCCCCCCCCCCCO`, the half-maximal activity concentration (AC50) was 30.5 µM (active) in assay [1]; 30.8 µM (active) in assay [2]; 30.1 µM (active) in assay [4]; 30.7 µM (active) in assay [8]; 24.8 µM (active) in assay [9]; 35 µM (active) in assay [10]. Besides, the outcome in [3], in assay [5], in assay [6] and in assay [7] was inactive.

For the compound `Oc1ccccc1`, the outcome in [1], in [2], in assay [3], in assay [4], in assay [5] and in assay [6] was inactive. Further, the result in [7], in assay [8], in assay [9] and in assay [10] was inactive.

As to `O=c1ccc2ccccc2o1`, the result in assay [1], in assay [2], in assay [3], in assay [4], in assay [5] and in assay [6] was inactive. Besides, the result in assay [7], in [8], in [9] and in assay [10] was inactive.

For the compound `CC/C(=C(/CC)c1ccc(O)cc1)c1ccc(O)cc1`, the half-maximal activity concentration (AC50) in assay [1] was 28.9 µM (active); in [2] it was 17.1 µM (active); in assay [3], 33 µM (active); in assay [4], 6.47 µM (active); in assay [5] it was 20 µM (active); in [6], 33.6 µM (active). The results for the concentration at half-maximal activity (AC50) in assay [7], in assay [9] and in assay [10] were 31.3 µM (active), 14.3 µM (active) and 1.17 µM (active), respectively. For the same compound, the outcome in assay [8] was inactive.

With `CCN(Cc1cccnc1)C(=O)c1cccc(Cl)c1[C@]1(C)C(=O)N(Cc2ccc(OC)cc2OC)c2ccc(Cl)cc21`, the result in assay [1], in [3], in assay [4], in assay [9] and in assay [10] was inactive. In addition, the AC50 in assay [2] is 12.1 µM (active); in [5], 3.79 µM (active); in assay [6], 5.67 µM (active); in assay [7], 6.94 µM (active); in assay [8], 12.3 µM (active).

Turning to `CCN(Cc1cccc(S(=O)(=O)O)c1)c1ccc(C(=C2C=CC(=[N+](CC)Cc3cccc(S(=O)(=O)O)c3)C=C2)c2ccccc2S(=O)(=O)[O-])cc1`, the result in assay [1], in assay [2], in assay [3], in assay [4], in assay [5] and in assay [6] was inactive. For the same compound, the result in assay [7], in assay [8], in assay [9] and in [10] was inactive.

Take `Cc1ccc(C(C)C)cc1`: the outcome in [1], in assay [2], in assay [3], in assay [4], in assay [5] and in assay [6] was inactive. The outcome in assay [7], in [8], in assay [9] and in [10] was inactive.

Consider `CC(=O)N1CCN(c2ccc(OC[C@H]3CO[C@](Cn4ccnc4)(c4ccc(Cl)cc4Cl)O3)cc2)CC1`, for which the concentration at half-maximal activity (AC50) is 33.6 µM (active) in assay [1] and 29.4 µM (active) in assay [2]. Besides, the outcome in assay [3], in assay [4], in assay [5], in assay [6], in assay [7] and in assay [8] was inactive. The result in assay [9] and in assay [10] was inactive.

As to `Cc1ncc(CO)c(CO)c1O`, the outcome in [1], in [2], in [3], in assay [4], in assay [5] and in assay [6] was inactive. Besides, the result in assay [7], in [8], in [9] and in assay [10] was inactive.

Consider `Cc1cc2c(cc1C(F)(F)F)N(C(=O)Nc1ccc(Oc3cccnc3C)nc1)CC2`, for which the result in [1], in assay [3], in assay [4], in assay [5], in [7] and in assay [8] was inactive. In addition, the result in assay [9] and in [10] was inactive. Also, the AC50 is 13.1 µM (active) in assay [2] and 11.7 µM (active) in [6].

The term AC50 denotes the midpoint of the concentration-response curve, whichever way the signal moves.
